# Legend:
# Assay in all cases: DAPPL (digital affinity profiling via proximity ligation, sequencing); 10 mM Tris-HCl pH 7.5, 50 mM NaCl, 1 mM DTT, 4% glycerol, room temperature, 30 min; GST-TFs on glutathione beads, 16-mer random dsDNA library, 0.1% formaldehyde crosslink after washing; high values mean tight binding
# [1] = target: T1, FLI1 (Homo sapiens, UniProt Q01543 1-452); conditions: protein: recombinant; tags: N-terminal GST; dsDNA, one strand shown
# T1 sequence: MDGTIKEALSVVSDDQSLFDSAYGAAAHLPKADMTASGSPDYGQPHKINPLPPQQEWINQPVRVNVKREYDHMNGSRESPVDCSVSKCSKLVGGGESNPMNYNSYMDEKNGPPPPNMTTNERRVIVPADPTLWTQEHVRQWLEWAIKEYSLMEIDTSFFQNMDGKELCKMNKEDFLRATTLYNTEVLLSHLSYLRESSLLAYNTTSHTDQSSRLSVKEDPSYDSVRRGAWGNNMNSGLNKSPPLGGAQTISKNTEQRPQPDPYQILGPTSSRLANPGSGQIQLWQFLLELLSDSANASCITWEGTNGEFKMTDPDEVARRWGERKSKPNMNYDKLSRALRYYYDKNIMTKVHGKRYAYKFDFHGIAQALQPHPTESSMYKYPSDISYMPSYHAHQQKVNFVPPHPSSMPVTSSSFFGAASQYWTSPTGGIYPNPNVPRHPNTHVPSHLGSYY
# Procedure, shortened: (§1)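 GST fusions of human transcription factors were expressed in yeast and captured with glutathione beads. Once given DNA barcodes and pooled alongside a tag-only sample, they were incubated for 30 min at room temperature with 200 nmole of a random double-stranded 16-mer DNA library in Tris/NaCl/DTT/glycerol buffer, then washed, crosslinked (0.1% formaldehyde), proximity-ligated, PCR-amplified and sequenced on an Illumina NextSeq500. The binding signal of each hexamer is its read frequency for a factor divided by its frequency for the tag-only sample.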
# [2] = target: T2, ELK1 (Homo sapiens, UniProt P19419 1-428); conditions: protein: recombinant; tags: N-terminal GST; dsDNA, one strand shown
# T2 sequence: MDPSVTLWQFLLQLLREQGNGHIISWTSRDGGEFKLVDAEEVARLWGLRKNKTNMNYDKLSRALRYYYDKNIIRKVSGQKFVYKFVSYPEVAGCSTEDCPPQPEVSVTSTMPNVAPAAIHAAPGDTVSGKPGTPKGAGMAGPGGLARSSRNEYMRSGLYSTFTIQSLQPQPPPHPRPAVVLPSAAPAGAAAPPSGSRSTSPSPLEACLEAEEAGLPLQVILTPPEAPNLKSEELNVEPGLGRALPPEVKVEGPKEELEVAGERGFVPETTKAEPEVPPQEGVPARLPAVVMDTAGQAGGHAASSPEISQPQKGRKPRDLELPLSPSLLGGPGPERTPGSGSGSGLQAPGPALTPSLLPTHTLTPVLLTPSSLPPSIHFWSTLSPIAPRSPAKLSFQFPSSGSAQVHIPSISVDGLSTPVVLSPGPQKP
# Procedure, shortened: as §1
# [3] = target: T3, GABPA (Homo sapiens, UniProt Q06546 1-454); conditions: protein: recombinant; tags: N-terminal GST; dsDNA, one strand shown
# T3 sequence: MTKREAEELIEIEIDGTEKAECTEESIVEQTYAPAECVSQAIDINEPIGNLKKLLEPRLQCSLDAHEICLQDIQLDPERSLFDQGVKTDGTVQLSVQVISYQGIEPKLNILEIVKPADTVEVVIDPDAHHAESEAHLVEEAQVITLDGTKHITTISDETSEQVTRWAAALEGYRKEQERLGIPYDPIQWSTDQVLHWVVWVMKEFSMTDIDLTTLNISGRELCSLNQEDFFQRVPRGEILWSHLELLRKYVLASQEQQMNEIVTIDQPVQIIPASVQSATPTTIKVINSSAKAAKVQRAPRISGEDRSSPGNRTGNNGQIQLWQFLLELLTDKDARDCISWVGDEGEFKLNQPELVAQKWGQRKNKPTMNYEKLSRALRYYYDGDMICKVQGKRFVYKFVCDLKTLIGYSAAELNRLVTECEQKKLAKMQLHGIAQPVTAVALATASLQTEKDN
# Procedure, shortened: as §1
# [4] = target: T4, ERG (Homo sapiens, UniProt P11308 1-479); conditions: protein: recombinant; tags: N-terminal GST; dsDNA, one strand shown
# T4 sequence: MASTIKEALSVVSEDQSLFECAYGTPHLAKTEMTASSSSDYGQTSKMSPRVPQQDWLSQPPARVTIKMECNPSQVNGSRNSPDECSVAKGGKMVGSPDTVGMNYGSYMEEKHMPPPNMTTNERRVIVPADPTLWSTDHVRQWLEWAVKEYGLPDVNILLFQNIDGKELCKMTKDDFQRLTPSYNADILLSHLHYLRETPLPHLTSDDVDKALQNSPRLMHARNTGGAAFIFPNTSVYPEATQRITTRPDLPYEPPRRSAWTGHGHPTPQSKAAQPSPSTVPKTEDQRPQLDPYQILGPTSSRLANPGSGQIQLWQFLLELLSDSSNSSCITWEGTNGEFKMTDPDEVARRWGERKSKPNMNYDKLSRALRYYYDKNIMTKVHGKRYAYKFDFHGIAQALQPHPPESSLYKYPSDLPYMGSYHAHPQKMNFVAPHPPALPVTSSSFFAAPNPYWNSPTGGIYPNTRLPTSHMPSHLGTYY
# Procedure, shortened: as §1
# [5] = target: ELF1 (Homo sapiens, UniProt P32519 1-619); conditions: protein: recombinant; tags: N-terminal GST; dsDNA, one strand shown
# Procedure, shortened: as §1
# [6] = target: T5, EHF (Homo sapiens, UniProt Q9NZC4 1-300); conditions: protein: recombinant; tags: N-terminal GST; dsDNA, one strand shown
# T5 sequence: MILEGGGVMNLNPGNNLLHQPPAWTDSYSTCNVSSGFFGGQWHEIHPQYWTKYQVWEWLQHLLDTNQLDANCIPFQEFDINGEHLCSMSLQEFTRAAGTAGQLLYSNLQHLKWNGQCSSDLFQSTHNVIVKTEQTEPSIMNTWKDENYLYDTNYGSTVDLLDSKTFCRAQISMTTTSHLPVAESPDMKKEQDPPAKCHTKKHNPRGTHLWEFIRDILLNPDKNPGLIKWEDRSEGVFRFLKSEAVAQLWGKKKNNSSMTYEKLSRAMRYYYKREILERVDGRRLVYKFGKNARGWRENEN
# Procedure, shortened: as §1
# [7] = target: SPI1 (Homo sapiens, UniProt P17947 1-270); conditions: protein: recombinant; tags: N-terminal GST; dsDNA, one strand shown
# Procedure, shortened: as §1
# [8] = target: SPIB (Homo sapiens, UniProt Q01892 1-262); conditions: protein: recombinant; tags: N-terminal GST; dsDNA, one strand shown
# Procedure, shortened: as §1
# [9] = target: T6, ELK3 (Homo sapiens, UniProt P41970 1-407); conditions: protein: recombinant; tags: N-terminal GST; dsDNA, one strand shown
# T6 sequence: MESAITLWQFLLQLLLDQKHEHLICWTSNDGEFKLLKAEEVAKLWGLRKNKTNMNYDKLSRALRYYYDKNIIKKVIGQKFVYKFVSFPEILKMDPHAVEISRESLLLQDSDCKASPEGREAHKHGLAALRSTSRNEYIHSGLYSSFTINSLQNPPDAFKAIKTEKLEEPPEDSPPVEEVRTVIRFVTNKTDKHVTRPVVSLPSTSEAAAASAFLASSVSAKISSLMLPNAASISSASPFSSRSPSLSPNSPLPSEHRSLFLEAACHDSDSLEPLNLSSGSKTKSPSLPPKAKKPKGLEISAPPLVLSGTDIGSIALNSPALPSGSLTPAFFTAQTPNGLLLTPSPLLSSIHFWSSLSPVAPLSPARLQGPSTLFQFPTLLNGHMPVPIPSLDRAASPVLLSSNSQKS
# Procedure, shortened: as §1
# [10] = target: T7, FEV (Homo sapiens, UniProt Q99581 1-238); conditions: protein: recombinant; tags: N-terminal GST; dsDNA, one strand shown
# T7 sequence: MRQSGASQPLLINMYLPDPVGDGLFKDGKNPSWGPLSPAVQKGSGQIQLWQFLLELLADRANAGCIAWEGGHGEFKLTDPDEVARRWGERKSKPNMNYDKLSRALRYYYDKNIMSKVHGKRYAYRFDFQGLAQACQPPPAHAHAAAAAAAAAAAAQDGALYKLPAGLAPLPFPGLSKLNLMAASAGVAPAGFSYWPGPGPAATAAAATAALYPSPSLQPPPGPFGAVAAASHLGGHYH
# Procedure, shortened: as §1
# [11] = target: ETV5 (Homo sapiens, UniProt P41161 1-510); conditions: protein: recombinant; tags: N-terminal GST; dsDNA, one strand shown
# Procedure, shortened: as §1
# [12] = target: HSF1 (Homo sapiens, UniProt Q00613 1-529); conditions: protein: recombinant; tags: N-terminal GST; chain copies: 3; dsDNA, one strand shown
# Procedure, shortened: as §1
# [13] = target: T8, SPIC (Homo sapiens, UniProt Q8N5J4 1-248); conditions: protein: recombinant; tags: N-terminal GST; dsDNA, one strand shown
# T8 sequence: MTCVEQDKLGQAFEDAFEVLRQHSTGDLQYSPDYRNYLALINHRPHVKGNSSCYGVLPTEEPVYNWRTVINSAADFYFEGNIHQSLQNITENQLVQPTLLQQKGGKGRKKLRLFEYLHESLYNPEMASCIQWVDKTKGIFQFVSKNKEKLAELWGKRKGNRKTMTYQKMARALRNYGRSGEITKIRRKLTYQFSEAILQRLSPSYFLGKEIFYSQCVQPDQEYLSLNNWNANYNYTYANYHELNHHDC
# Procedure, shortened: as §1
# [14] = target: ELF4 (Homo sapiens, UniProt Q99607 1-663); conditions: protein: recombinant; tags: N-terminal GST; dsDNA, one strand shown
# Procedure, shortened: as §1
# [15] = target: T9, ELK4 (Homo sapiens, UniProt P28324-2 1-405); conditions: protein: recombinant; tags: N-terminal GST; dsDNA, one strand shown
# T9 sequence: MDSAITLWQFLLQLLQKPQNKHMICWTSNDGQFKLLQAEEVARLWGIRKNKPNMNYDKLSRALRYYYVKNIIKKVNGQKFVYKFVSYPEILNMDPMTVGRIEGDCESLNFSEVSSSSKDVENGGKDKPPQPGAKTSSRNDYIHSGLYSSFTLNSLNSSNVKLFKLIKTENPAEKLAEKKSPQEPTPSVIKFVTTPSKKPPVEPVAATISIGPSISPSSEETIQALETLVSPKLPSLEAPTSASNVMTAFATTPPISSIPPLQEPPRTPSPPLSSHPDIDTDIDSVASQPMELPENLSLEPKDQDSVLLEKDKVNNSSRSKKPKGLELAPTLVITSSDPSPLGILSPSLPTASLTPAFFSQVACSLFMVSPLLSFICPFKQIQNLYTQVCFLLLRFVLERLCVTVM
# Procedure, shortened: as §1
# [16] = target: T10, ETV2 (Homo sapiens, UniProt O00321 1-342); conditions: protein: recombinant; tags: N-terminal GST; dsDNA, one strand shown
# T10 sequence: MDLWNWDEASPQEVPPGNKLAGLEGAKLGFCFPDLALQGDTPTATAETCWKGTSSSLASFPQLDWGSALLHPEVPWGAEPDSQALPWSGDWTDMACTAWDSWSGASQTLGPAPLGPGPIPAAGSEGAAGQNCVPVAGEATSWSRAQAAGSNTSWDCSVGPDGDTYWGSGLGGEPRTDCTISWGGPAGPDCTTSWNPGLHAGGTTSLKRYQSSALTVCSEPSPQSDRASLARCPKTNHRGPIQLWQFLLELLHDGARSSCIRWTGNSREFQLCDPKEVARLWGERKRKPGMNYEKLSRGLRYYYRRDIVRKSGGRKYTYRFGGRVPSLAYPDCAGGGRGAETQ
# Procedure, shortened: as §1
# [17] = target: T11, ELF3 (Homo sapiens, UniProt P78545 1-371); conditions: protein: recombinant; tags: N-terminal GST; dsDNA, one strand shown
# T11 sequence: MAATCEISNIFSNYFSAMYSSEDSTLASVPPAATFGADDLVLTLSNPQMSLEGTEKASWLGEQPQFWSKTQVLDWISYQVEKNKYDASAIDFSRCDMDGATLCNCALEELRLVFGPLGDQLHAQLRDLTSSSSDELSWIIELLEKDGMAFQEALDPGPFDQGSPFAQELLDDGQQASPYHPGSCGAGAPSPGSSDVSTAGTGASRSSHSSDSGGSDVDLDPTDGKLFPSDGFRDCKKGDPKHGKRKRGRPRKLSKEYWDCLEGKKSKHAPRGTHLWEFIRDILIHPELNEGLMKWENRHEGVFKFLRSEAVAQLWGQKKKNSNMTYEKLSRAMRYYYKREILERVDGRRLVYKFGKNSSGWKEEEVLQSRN
# Procedure, shortened: as §1
# [18] = target: CRX (Homo sapiens, UniProt O43186 1-299); conditions: protein: recombinant; tags: N-terminal GST; dsDNA, one strand shown
# Procedure, shortened: as §1
# [19] = target: ETV1 (Homo sapiens, UniProt P50549 1-477); conditions: protein: recombinant; tags: N-terminal GST; dsDNA, one strand shown
# Procedure, shortened: as §1
# Sequence of ELF4 (Q99607 whole entry): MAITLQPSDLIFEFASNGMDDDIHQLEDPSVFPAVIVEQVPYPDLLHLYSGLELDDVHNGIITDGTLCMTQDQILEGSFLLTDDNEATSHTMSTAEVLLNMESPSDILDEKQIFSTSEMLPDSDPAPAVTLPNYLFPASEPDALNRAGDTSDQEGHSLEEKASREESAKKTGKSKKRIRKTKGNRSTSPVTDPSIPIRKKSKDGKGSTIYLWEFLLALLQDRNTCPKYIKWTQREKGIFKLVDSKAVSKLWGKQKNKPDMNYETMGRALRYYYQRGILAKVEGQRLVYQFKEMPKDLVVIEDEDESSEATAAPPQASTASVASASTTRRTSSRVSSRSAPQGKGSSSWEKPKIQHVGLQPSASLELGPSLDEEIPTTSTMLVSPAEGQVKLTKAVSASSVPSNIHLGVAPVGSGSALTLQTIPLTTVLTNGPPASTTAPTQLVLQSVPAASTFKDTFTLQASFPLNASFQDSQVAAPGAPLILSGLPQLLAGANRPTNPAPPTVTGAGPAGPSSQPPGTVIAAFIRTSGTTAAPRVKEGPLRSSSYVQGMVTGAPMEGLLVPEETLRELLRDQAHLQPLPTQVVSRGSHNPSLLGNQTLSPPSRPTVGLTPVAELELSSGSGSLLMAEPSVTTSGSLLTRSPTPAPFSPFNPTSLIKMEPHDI
# Sequence of ELF1 (P32519 whole entry): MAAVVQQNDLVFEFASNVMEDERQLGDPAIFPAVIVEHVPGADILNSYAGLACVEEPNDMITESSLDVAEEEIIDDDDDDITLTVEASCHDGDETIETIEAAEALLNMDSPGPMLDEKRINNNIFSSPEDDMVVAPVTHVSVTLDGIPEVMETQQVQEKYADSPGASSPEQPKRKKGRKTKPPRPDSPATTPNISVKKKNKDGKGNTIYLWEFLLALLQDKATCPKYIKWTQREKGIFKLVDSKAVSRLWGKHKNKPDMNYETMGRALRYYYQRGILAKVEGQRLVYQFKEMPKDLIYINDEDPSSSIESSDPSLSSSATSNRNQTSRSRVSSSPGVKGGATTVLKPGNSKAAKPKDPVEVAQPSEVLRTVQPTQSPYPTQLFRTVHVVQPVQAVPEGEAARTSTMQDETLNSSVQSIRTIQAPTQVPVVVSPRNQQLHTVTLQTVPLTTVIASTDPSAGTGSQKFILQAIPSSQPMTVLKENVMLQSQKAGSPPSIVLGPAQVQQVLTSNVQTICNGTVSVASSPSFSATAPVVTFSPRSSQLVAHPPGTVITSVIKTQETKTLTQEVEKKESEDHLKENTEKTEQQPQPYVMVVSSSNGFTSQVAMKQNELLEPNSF
# Sequence of ETV1 (P50549 whole entry): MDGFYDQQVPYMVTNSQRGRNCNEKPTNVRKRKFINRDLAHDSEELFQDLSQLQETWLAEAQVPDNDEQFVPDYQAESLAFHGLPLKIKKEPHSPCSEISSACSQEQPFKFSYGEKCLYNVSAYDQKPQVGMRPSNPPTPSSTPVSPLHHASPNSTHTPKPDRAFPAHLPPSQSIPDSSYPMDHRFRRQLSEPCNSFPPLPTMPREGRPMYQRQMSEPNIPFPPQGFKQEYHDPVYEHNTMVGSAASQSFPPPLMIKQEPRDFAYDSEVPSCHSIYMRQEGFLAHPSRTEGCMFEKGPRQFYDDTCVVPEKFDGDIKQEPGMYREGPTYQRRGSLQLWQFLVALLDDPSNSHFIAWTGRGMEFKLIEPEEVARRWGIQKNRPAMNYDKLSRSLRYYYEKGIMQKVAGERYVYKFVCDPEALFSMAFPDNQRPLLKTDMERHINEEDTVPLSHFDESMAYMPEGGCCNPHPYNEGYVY
# Sequence of CRX (O43186 whole entry): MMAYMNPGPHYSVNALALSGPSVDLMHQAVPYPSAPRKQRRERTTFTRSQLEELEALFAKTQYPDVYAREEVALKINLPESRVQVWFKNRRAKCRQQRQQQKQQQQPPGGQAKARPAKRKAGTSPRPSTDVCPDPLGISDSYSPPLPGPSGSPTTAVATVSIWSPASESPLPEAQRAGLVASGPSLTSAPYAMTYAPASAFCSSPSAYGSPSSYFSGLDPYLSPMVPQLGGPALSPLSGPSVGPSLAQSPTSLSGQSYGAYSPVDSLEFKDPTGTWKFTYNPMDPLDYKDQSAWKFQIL
# Sequence of ETV5 (P41161 whole entry): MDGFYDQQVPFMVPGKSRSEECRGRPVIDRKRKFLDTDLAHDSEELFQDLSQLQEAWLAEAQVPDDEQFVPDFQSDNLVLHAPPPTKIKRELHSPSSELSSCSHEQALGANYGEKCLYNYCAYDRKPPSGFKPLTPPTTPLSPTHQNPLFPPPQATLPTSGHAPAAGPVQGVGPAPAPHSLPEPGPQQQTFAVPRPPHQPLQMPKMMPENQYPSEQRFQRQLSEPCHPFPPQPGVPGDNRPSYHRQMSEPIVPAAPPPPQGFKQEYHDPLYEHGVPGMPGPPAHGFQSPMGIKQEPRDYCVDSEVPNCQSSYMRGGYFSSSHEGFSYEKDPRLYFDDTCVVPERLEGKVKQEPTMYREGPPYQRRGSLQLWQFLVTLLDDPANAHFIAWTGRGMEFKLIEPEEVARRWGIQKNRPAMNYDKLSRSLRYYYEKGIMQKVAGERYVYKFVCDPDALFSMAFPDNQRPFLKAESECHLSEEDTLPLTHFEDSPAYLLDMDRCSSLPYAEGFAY
# Sequence of SPIB (Q01892 whole entry): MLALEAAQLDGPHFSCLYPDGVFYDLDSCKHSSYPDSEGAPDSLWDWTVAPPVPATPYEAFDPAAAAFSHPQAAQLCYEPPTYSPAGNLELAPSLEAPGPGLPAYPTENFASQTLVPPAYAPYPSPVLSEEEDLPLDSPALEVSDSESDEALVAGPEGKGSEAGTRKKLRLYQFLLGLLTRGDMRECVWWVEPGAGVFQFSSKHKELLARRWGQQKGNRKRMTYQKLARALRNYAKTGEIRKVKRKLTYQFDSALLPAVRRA
# Sequence of HSF1 (Q00613 whole entry): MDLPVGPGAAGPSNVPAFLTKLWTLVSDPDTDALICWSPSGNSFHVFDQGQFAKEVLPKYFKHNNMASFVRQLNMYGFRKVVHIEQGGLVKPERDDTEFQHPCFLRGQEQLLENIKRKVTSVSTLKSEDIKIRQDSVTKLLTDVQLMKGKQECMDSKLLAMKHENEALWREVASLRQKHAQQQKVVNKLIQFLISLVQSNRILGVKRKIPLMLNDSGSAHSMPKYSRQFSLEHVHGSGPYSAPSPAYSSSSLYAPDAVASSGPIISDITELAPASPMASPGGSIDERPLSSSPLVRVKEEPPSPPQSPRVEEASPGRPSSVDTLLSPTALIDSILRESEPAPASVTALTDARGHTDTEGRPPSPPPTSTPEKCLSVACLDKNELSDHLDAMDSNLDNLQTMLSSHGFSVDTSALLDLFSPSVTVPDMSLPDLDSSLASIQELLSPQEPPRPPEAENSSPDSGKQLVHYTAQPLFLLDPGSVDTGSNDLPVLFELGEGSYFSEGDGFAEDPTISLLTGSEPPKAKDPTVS
sequence,measurement,setting,value
TGACCT,binding signal,[1],"1.75 fold enrichment (6-mer frequency, TF over GST control)"
same,binding signal,[2],"1.82 fold enrichment (6-mer frequency, TF over GST control)"
same,binding signal,[3],"1.81 fold enrichment (6-mer frequency, TF over GST control)"
same,binding signal,[4],"1.73 fold enrichment (6-mer frequency, TF over GST control)"
same,binding signal,[5],"1.84 fold enrichment (6-mer frequency, TF over GST control)"
same,binding signal,[6],"1.86 fold enrichment (6-mer frequency, TF over GST control)"
same,binding signal,[7],"1.7 fold enrichment (6-mer frequency, TF over GST control)"
same,binding signal,[8],"1.56 fold enrichment (6-mer frequency, TF over GST control)"
same,binding signal,[9],"1.6 fold enrichment (6-mer frequency, TF over GST control)"
same,binding signal,[10],"1.69 fold enrichment (6-mer frequency, TF over GST control)"
same,binding signal,[11],"1.68 fold enrichment (6-mer frequency, TF over GST control)"
same,binding signal,[12],"1.5 fold enrichment (6-mer frequency, TF over GST control)"
same,binding signal,[13],"1.79 fold enrichment (6-mer frequency, TF over GST control)"
same,binding signal,[14],"1.82 fold enrichment (6-mer frequency, TF over GST control)"
same,binding signal,[15],"1.74 fold enrichment (6-mer frequency, TF over GST control)"
same,binding signal,[16],"1.65 fold enrichment (6-mer frequency, TF over GST control)"
same,binding signal,[17],"1.68 fold enrichment (6-mer frequency, TF over GST control)"
same,binding signal,[18],"1.36 fold enrichment (6-mer frequency, TF over GST control)"
same,binding signal,[19],"1.88 fold enrichment (6-mer frequency, TF over GST control)"
